Key:
Experiment in all cases: log2 ratio of Biotin-Ahx-Ub-VS probe labelling (fragment/DMSO); higher = less target engagement (more negative = stronger competition), active = hit call of the paper (q ≤ 0.05, log2 ratio ≤ -1)
Conditions in all cases: compound concentration: 200 uM; treatment time: 3 h
[1] = biological target: USP34 (UniProt Q70CQ2)
How it was run: (§1)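 The table lists average log2 ratios of fragment over vehicle, from an unpaired t-test on global-median-normalised Spectronaut label-free quantities. Proteins with ≥2 unique peptides were used. Samples were HEK293T lysate (495 µg) treated in triplicate with fragment at 200 µM or vehicle for 3 h, then with Biotin-Ahx-Ub-VS (0.5 µM final) for 1 h, with labelled DUBs NeutrAvidin-enriched and run by diaPASEF LC-MS/MS.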

[2] = biological target: T1, USP36 (UniProt Q9P275)
T1 sequence (whole entry): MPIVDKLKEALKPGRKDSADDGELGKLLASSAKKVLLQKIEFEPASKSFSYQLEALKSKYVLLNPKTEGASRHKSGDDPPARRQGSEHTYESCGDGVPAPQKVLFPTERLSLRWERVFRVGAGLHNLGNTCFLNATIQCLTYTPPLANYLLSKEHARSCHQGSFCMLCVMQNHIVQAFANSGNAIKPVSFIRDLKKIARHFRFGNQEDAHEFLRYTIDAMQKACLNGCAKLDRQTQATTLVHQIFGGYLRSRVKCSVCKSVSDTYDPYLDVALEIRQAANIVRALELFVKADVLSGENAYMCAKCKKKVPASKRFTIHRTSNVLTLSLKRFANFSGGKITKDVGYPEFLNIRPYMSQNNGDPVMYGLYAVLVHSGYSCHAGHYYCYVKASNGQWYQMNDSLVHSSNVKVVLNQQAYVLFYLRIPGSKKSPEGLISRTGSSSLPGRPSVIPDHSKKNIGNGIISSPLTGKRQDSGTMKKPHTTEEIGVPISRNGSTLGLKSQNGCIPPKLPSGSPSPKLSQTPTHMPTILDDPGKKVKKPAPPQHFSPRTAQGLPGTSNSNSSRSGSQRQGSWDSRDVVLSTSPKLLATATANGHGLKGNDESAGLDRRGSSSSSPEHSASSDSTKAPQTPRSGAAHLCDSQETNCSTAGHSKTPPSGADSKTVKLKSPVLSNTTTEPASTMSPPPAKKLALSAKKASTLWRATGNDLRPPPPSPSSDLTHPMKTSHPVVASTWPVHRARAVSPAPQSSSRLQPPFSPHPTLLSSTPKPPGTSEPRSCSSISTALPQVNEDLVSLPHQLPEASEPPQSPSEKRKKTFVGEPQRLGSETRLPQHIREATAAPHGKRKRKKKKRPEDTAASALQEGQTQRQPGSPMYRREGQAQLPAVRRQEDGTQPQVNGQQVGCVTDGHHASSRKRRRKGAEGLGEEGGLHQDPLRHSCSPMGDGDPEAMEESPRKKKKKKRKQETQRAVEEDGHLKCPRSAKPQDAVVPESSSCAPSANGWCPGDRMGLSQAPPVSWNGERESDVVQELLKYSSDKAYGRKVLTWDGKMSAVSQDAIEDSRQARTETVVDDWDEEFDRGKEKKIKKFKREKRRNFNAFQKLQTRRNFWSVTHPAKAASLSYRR
How it was run: as §1

[3] = biological target: T2, USP38 (UniProt Q8NB14)
T2 sequence (whole entry): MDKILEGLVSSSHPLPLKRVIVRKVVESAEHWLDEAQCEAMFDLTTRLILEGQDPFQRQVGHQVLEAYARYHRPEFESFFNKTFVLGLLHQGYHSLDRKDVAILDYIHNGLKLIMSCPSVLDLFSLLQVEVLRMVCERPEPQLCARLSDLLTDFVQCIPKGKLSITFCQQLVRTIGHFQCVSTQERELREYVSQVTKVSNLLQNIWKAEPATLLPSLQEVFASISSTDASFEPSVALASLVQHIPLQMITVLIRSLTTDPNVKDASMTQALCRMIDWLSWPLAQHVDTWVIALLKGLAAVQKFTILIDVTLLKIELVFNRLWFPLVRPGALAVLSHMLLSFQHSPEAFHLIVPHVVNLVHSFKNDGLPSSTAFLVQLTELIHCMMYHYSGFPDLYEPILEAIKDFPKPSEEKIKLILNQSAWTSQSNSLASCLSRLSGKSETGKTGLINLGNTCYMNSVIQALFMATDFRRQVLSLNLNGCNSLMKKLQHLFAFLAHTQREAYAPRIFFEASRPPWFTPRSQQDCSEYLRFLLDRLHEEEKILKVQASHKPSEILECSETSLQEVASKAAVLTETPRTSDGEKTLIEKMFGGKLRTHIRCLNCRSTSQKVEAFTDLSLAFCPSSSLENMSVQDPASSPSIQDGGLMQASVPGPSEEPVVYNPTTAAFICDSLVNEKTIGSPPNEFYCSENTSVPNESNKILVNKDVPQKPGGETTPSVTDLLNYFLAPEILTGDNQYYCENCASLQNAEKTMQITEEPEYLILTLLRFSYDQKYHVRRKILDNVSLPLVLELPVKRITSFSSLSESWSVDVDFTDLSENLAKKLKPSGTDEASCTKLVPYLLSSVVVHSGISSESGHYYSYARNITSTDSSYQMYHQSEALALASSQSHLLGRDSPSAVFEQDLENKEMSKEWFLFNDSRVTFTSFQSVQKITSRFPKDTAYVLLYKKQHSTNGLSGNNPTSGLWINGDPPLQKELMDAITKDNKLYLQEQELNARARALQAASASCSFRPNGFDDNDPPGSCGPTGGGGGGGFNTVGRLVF
How it was run: as §1

[4] = biological target: T3, USP39 (UniProt Q53GS9)
T3 sequence (whole entry): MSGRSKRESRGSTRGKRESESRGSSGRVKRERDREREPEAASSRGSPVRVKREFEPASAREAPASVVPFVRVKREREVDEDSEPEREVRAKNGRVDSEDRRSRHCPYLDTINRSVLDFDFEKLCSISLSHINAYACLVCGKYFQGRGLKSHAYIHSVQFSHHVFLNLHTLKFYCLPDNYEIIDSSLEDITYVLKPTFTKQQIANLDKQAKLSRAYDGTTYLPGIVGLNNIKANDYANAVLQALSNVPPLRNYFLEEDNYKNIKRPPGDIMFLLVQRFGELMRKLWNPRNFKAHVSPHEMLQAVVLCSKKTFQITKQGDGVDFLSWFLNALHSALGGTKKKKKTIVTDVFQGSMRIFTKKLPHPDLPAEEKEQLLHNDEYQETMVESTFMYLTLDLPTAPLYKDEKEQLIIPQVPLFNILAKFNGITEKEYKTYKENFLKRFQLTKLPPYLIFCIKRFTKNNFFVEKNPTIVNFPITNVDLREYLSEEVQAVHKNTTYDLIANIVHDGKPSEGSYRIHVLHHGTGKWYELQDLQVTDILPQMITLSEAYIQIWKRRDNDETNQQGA
How it was run: as §1

[5] = biological target: T4, USP4 (UniProt Q13107)
T4 sequence (whole entry): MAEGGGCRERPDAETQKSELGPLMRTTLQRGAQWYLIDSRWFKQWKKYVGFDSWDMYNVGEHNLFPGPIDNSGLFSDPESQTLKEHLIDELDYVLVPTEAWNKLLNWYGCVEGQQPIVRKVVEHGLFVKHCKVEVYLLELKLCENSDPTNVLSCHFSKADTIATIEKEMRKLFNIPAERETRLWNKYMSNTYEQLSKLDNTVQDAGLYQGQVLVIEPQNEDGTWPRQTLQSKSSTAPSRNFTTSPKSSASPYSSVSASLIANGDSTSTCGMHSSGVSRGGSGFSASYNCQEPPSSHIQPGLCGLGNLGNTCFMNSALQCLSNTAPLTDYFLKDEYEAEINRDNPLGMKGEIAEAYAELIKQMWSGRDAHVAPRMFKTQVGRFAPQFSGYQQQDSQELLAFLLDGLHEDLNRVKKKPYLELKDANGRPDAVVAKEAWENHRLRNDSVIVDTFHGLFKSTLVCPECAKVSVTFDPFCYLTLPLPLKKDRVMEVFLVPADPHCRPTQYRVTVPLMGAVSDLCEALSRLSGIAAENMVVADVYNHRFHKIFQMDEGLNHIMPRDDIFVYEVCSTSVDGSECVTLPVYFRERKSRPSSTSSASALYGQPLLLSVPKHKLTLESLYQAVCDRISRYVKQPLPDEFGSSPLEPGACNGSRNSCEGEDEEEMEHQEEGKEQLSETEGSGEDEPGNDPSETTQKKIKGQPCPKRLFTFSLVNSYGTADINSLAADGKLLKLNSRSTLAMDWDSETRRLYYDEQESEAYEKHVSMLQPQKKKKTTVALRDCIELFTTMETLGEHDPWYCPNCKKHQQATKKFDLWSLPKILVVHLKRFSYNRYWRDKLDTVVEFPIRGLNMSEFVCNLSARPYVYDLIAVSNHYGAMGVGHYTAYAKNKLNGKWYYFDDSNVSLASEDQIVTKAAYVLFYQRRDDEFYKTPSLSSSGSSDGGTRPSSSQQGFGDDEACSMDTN
How it was run: as §1

Measured: log2 ratio of Biotin-Ahx-Ub-VS probe labelling

Chain of USP34 (Q70CQ2 whole entry, the tested form may be a part): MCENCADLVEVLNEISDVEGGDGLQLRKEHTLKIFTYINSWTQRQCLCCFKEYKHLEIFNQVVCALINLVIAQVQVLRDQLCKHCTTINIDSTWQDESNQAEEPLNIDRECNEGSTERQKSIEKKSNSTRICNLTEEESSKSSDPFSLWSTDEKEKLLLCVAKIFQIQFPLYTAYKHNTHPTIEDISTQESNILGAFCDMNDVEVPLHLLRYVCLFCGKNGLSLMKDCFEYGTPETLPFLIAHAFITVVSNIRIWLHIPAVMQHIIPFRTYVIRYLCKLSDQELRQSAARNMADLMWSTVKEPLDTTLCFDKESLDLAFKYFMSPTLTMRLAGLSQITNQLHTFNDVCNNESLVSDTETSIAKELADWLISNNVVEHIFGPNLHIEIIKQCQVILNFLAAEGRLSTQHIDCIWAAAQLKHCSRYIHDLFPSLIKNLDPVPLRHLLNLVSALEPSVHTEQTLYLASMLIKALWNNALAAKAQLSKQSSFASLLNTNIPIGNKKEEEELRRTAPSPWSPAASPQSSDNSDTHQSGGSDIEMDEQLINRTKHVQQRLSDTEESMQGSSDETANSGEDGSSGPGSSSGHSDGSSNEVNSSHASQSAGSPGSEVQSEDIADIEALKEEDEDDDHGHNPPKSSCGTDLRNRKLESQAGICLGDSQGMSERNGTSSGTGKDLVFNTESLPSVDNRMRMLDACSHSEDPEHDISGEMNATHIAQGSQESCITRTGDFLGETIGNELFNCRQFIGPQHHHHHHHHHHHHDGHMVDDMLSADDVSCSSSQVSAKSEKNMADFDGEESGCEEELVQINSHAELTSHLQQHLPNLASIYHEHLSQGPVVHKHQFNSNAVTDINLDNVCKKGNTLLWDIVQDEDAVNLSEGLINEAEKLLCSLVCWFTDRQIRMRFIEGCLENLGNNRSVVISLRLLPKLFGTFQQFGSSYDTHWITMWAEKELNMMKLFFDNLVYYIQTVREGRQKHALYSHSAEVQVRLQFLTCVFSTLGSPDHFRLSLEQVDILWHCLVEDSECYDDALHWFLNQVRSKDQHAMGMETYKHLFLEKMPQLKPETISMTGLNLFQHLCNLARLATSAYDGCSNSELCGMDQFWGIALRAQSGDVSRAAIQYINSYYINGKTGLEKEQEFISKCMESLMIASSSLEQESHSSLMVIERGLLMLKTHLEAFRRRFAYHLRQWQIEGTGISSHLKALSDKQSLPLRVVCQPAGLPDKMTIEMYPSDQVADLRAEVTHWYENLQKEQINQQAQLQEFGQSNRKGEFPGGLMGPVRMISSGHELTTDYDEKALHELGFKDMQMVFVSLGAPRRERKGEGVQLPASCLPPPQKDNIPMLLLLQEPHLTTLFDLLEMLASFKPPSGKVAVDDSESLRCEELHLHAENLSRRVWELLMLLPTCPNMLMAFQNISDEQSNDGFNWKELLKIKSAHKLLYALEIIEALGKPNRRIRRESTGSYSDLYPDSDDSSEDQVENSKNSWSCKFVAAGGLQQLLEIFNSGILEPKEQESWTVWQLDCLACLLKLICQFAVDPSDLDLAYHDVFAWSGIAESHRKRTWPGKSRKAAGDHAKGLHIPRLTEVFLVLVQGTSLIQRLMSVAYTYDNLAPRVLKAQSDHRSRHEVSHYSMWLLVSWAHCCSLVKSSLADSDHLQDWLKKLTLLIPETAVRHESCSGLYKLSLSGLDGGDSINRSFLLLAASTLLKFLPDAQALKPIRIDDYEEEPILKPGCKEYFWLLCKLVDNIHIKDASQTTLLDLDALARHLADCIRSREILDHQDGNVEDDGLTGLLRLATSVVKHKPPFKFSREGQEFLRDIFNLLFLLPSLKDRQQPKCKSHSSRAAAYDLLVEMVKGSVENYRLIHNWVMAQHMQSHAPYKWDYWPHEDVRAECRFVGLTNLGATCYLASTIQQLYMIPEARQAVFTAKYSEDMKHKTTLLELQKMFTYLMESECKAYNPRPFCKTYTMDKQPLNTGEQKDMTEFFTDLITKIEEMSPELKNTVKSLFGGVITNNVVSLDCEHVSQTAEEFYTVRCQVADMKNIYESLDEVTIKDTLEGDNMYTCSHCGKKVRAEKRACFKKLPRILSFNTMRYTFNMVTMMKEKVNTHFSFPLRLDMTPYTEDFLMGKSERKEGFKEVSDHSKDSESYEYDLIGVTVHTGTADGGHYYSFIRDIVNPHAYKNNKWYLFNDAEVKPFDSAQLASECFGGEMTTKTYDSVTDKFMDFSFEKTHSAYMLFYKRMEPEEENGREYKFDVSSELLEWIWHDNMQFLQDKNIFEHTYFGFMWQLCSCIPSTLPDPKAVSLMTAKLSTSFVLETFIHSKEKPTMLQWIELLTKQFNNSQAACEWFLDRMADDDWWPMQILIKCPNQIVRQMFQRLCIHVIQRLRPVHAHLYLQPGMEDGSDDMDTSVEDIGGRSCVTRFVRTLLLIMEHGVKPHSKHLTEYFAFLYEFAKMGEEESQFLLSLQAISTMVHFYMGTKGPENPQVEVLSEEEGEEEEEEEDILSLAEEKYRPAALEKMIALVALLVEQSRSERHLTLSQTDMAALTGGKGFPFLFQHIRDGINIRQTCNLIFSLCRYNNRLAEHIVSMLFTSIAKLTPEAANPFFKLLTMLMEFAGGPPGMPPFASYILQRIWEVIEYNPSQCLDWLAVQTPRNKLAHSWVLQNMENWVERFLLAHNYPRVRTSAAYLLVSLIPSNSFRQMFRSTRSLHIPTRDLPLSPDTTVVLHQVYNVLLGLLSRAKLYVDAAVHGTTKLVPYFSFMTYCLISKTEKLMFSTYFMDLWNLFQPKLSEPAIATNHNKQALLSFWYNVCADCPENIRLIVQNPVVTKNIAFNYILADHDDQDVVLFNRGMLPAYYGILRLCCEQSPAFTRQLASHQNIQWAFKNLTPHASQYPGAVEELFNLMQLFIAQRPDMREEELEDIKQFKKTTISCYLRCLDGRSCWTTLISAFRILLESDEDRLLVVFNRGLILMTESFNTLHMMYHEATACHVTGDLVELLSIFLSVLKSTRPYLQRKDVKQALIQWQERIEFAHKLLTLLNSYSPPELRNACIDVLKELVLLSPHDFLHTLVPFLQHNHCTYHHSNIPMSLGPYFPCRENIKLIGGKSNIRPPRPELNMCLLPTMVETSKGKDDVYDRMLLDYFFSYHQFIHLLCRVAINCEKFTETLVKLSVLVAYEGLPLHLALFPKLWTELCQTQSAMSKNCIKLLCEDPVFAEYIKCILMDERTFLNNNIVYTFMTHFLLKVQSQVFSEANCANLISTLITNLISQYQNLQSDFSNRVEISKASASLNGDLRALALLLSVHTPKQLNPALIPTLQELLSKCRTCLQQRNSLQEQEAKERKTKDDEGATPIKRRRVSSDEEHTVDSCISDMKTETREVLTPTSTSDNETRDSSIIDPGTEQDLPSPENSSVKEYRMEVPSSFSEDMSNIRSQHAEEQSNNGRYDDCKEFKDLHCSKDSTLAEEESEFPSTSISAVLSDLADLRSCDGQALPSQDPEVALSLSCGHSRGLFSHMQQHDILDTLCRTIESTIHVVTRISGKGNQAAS

Cl.O=C(CCl)N1CCC(n2nc3ccccc3n2)CC1
inactive: [1] -0.257 | [2] 0.0455 | [3] -0.223 | [4] -0.0437 | [5] -0.443

Reference: the supplement of paper PMC11732987, “Enantioselective OTUD7B fragment discovery through chemoproteomics screening and high-throughput optimisation” (Communications Chemistry, 2025)
